Assay results taken from PubChem BioAssay (NCATS).
Records with an inconclusive call do not appear. Active and inactive are the calls of the source. Unless noted, calls follow the shape of the dose curve; as a rule, active = well fitted curve in the direction sought with a large enough effect; inconclusive = small, poorly fitted or top-dose-only effect, or another doubt; inactive = no such curve, though single readings can be large; an effect the other way counts as inactive or inconclusive.

Experiments:
[1] = molecular target: Lysosomal acid glucosylceramidase (Homo sapiens) (UniProt P04062); experiment: Glucocerebrosidase-p2 (AID 348; in the data active = potency below about 10 µM; also: potency is read from the fitted curve at half-maximal effect); details: purified GBA, blue fluorogenic substrate, 40 min
Chain of Lysosomal acid glucosylceramidase (Homo sapiens) (P04062 whole entry, looked up): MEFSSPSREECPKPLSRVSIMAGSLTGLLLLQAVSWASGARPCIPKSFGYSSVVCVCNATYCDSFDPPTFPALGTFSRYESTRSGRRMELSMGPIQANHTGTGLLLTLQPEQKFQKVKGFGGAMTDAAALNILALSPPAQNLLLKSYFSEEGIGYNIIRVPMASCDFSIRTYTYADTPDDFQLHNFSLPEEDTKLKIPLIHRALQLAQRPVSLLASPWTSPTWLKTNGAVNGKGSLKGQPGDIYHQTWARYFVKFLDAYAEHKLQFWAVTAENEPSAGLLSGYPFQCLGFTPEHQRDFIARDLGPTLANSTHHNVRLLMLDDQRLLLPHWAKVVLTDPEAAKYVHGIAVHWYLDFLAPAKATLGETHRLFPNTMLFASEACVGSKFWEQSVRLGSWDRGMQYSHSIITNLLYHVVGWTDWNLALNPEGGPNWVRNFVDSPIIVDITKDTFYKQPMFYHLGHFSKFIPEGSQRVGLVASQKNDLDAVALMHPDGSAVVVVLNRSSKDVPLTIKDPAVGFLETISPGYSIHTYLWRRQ
Outline: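 Compounds titrated from 0.6 nM upwards against 0.2 nM enzyme in pH 5.9 citric acid/KH2PO4, taurocholate, tween-20; blue fluorogenic substrate 80 uM, 40 min room temperature, stopped and read Ex 365/Em 440 for AC50.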

[2] = AP1 Signaling Pathway (AID 357; active = well fitted curve in either direction with a large enough effect, not every such curve was filed as active;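 also: ME-180 reporter cells stimulated with EGF at its EC50 level; % is scaled to controls: 0 for no effect and ±100 for the full control effect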); details: ME-180 AP-1-bla reporter, EGF-induced, beta-lactamase ratio, 5 h; at 7.69 µM (top of the series) unless noted
Outline: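 Read-out was the 460nm/530nm emission ratio (excitation 405nm) after CCF4 loading for 2.5 hours at room temperature. Cells carried an AP-1-driven beta-lactamase reporter, were stimulated with EC50 EGF plus compound for 5 hours, and AC50 values came from titrations.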

[3] = molecular target: Glucocorticoid receptor (Homo sapiens) (UniProt P04150); experiment: GR-GFP Redistribution (AID 450;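 active = compounds whose dose series gives a full or clear partial fitted curve of increased nuclear translocation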; also: potency is read from the fitted curve at half-maximal effect); details: U2OS GR-GFP nuclear translocation, laser cytometry, 2 h
Chain of Glucocorticoid receptor (Homo sapiens) (P04150 whole entry, looked up, the tested form may be a part): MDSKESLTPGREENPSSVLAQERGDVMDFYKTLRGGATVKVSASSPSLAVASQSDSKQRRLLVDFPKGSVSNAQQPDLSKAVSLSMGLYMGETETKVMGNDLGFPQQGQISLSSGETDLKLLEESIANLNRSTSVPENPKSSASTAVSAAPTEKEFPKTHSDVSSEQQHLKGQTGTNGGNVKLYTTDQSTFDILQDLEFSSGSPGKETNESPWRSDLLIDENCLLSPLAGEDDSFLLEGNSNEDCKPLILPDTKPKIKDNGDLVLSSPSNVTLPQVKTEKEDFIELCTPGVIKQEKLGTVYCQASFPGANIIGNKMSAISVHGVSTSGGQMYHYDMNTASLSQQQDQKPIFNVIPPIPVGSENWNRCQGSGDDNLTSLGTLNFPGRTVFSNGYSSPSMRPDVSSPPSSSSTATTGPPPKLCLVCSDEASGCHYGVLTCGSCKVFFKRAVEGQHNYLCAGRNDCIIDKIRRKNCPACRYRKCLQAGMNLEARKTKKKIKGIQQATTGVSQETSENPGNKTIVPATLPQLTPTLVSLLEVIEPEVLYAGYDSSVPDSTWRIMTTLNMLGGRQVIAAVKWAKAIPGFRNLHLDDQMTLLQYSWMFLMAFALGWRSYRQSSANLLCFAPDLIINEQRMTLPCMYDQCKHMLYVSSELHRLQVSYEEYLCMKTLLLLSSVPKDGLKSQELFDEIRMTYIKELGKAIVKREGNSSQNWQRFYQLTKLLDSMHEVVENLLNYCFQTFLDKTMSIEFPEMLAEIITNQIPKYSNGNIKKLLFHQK

[4] = molecular target: Glucocorticoid receptor (Homo sapiens) (UniProt P04150); experiment: GR-EFC Redistribution (AID 451; calls by dose curve; also: potency is read from the fitted curve at half-maximal effect); details: CHO-K1 GR-EFC translocation, beta-gal luminescence, 2 h
Outline: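 Translocation of GR-ED fusion to nuclear EA restores b-gal, read by luminescence after 1 h room-temperature detection. Engineered CHO-K1 biosensor cells, 1,000/well, exposed 2 h at 37 C to titrations up to 46 uM final.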

[5] = molecular target: Mitogen-activated protein kinase 10 (Mus musculus) (UniProt Q61831); experiment: JNK3 AlphaScreen Assay (AID 530; active = well fitted curve in either direction with a large enough effect, not every such curve was filed as active;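 also: kinase came from lysate of stimulated human HepG2 cells; signal reports phosphorylation of biotinylated GST-cJun 1-79 at Ser73 with 10 µM ATP; % is scaled to controls: 0 for no effect and ±100 for the full control effect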); details: JNK3 lysate, c-Jun phosphorylation; series mostly up to 57.1 µM
Outline: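 Room-temperature AlphaScreen kinase assay; pre-activated HepG2 lysate as JNK3 source, biotin-GST-cJun(1-79) substrate, 10 uM ATP, compound 15 min preincubation.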

[6] = molecular target: Cytochrome P450 3A4 (Homo sapiens) (UniProt P08684); experiment: qHTS Assay for Activators of Cytochrome P450 3A4 (AID 885); details: recombinant CYP3A4, Luciferin-PPXE luminescence, 60 min; series mostly up to 57.1 µM; also: nearly all actives have a fitted effect of over 65% in size
Outline: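 Quantitative HTS format: compounds preincubated with 20nM human CYP3A4 and Luciferin-PPXE substrate at KM, reaction started by NADPH regeneration, stopped after 60 min, luciferase luminescence read 20 min later.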

[7] = qHTS Assay for Lipid Storage Modulators (AID 1519; calls by dose curve); details: Drosophila S3 cells, BODIPY lipid droplet/cell ratio, laser cytometry, cells loaded with oleic acid; for activity change, negative = inhibition: at 57.5 µM (top of the series)
Outline: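 Cells seeded at 5,000 per well were treated with compounds over a concentration series and loaded with oleic acid (400 uM, as added). Lipid droplet fluorescence (488 nm excitation, 500-530 nm channel) was read by laser-scanning cytometry and normalized to 20 uM Triacsin C.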

[8] = Primary qHTS for small molecule stabilizers of the endoplasmic reticulum resident proteome: Secreted ER Calcium Modulated Protein (SERCaMP) assay (AID 1508630); details: SH-SY5Y GLuc-SERCaMP (Gaussia luciferase released on ER calcium loss) secretion, thapsigargin, luminescence; series mostly up to 38.4 µM; also: % is scaled to controls: 0 for no effect and ±100 for the full control effect
Outline: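 GLuc-SERCaMP-expressing SH-SY5Y cells, pretreated 16 h with compound, are challenged with thapsigargin to empty ER calcium stores; after 4 h, coelenterazine is added directly to the medium and luminescence is imaged.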

[9] = molecular target: Rap guanine nucleotide exchange factor 3 (Homo sapiens) (UniProt O95398); experiment: Confirmatory qHTS for agonist of cAMP-regulated guanine nucleotide exchange factor 3 (EPAC1) (AID 1645881); details: EPAC1 Rap1B BODIPY-GDP exchange fluorescence, 100% = cAMP control response; series mostly up to 154 µM;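 also: EPAC1 catalysed release of BODIPY-GDP from Rap1B seen as fluorescence loss; nearly all actives have a fitted effect of over 75% in size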
[10] = molecular target: Rap guanine nucleotide exchange factor 4 (Homo sapiens) (UniProt Q8WZA2); experiment: Confirmatory qHTS for antagonist of cAMP-regulated guanine nucleotide exchange factor 4 (EPAC2) (AID 1645885); details: EPAC2 Rap1B-BODIPY-GDP exchange fluorescence, biochemical; series mostly up to 114 µM; also: nearly all actives have a fitted effect of over 25% in size; also: potency is read from the fitted curve at half-maximal effect
Chain of Rap guanine nucleotide exchange factor 4 (Homo sapiens) (Q8WZA2 whole entry, looked up): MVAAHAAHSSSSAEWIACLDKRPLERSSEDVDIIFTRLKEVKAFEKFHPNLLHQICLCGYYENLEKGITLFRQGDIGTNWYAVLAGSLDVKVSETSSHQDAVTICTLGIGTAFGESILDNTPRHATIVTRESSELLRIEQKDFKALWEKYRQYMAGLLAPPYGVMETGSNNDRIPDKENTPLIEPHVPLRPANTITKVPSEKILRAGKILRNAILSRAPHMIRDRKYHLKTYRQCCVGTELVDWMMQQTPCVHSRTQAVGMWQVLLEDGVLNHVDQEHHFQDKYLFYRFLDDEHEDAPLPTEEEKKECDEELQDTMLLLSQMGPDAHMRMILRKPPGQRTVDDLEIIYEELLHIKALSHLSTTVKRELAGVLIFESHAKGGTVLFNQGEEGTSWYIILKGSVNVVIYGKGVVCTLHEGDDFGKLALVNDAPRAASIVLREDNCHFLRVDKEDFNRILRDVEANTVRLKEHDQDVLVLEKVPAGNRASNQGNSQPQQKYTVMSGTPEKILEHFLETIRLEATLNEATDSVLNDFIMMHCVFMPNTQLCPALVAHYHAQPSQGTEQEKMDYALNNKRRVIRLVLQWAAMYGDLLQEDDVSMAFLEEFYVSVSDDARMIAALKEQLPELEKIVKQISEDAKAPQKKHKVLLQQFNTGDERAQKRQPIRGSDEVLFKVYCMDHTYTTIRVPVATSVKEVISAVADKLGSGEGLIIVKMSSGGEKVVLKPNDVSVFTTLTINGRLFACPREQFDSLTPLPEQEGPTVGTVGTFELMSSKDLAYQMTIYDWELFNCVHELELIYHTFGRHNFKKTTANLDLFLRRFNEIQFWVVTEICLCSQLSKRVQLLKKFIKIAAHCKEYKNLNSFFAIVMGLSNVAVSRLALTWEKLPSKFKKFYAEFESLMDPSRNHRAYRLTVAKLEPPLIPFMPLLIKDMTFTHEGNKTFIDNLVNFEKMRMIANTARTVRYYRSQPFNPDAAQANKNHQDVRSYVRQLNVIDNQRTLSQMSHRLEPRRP

[11] = molecular target: Cytochrome P450 1A2 (Homo sapiens) (UniProt P05177); experiment: p450-cyp1a2 (AID 410; calls by dose curve; also: potency is read from the fitted curve at half-maximal effect); details: recombinant CYP1A2, luciferin-ME demethylation, luminescence; series mostly up to 57 µM
Chain of Cytochrome P450 1A2 (Homo sapiens) (P05177 whole entry, looked up): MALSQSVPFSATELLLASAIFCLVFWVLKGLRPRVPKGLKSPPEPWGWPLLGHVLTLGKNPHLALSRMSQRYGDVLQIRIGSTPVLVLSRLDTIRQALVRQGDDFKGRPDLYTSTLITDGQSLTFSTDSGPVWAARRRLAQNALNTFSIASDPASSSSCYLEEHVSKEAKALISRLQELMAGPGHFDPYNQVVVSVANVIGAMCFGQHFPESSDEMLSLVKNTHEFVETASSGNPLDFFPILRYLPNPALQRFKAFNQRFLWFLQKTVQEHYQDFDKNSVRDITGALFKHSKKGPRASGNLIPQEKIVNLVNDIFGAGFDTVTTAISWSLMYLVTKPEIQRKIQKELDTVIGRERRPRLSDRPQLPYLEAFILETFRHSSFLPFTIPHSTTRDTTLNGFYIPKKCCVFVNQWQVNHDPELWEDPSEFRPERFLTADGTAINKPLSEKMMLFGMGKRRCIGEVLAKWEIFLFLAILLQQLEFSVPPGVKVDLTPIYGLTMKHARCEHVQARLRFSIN
Outline: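 Inhibition was calculated relative to 57 uM furafylline (full inhibition). The reaction used human CYP1A2 at 20nM with Luciferin-ME at its Km, 100uM, driven by an NADPH-regenerating system for 60 min at room temperature.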

[12] = NFAT Signaling Pathway (AID 444; active = well fitted curve in either direction with a large enough effect, not every such curve was filed as active;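 also: carbachol stimulus at about its EC50 of 1 µM final; % is scaled to controls: 0 for no effect and ±100 for the full control effect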); details: Jurkat NFAT-bla M1, carbachol, beta-lactamase ratio, 5 h; at 7.69 µM (top of the series) unless noted
Outline: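 Read-out: CCF4 FRET ratio (460 nm/530 nm) after 1 h RT dye loading, used for %activity and AC50 from titration series. Cells: Jurkat NFAT-β-lactamase/M1 line, treated with compound plus 1 uM carbachol for 5 h, 37 °C.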

[13] = Stat Signaling Pathway (AID 446; active = well fitted curve in either direction with a large enough effect, not every such curve was filed as active); details: ME-180 (cervical carcinoma) SIE beta-lactamase reporter, IL-6 stimulated, 5 h; at 7.69 µM (top of the series) unless noted
Outline: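 IL-6/STAT signaling read in ME-180 cells via an SIE beta-lactamase reporter. Stimulus was 40 pM IL-6 (its AC50) for 5 hrs, so both activation and inhibition register.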

[14] = molecular target: Dual specificity protein kinase CLK4 (Homo sapiens) (UniProt Q9HAZ1); experiment: qHTS Assay for Inhibitors of CDC-like Kinase 4 (Kinase-Glo Assay) (AID 1770); details: recombinant Clk4, Kinase-Glo ATP depletion luminescence; series mostly up to 66.7 µM; also: % is scaled to controls: 0 for no effect and ±100 for the full control effect; nearly all actives have a fitted effect of over 65% in size
Chain of Dual specificity protein kinase CLK4 (Homo sapiens) (Q9HAZ1 whole entry, looked up): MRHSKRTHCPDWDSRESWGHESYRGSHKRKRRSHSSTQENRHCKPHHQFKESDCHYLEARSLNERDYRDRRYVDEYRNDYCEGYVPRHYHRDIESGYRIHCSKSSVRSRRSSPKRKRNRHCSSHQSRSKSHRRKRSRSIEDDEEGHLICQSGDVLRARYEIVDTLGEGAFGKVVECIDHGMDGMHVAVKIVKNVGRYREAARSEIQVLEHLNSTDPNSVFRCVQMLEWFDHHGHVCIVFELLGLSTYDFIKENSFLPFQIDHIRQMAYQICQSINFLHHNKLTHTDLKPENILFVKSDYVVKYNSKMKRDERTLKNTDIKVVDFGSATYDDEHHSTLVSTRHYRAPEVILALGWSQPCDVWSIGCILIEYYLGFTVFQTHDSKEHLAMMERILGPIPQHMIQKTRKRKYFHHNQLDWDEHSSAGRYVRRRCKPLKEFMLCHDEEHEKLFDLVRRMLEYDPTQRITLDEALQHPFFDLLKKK
Outline: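 Luminescent ATP-depletion read-out (Kinase-Glo) after 4.5 h room-temperature reaction of Clk4 (25 nM final) with RS peptide (100 uM) and ATP (1 uM), pH 7.5 Tris buffer with MgCl2 and DTT.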

[15] = molecular target: Dual specificity protein kinase CLK4 (Homo sapiens) (UniProt Q9HAZ1); experiment: qHTS Assay for Inhibitors of CDC-like Kinase 4 (ADP-Glo Assay) (AID 1771); details: recombinant CLK4, ADP-Glo luminescence; series mostly up to 80 µM; also: % is scaled to controls: 0 for no effect and ±100 for the full control effect; nearly all actives have a fitted effect of over 70% in size
Outline: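 Kinase reaction: Clk4 at 25 nM, RS repeat peptide substrate at 100 uM, ATP at 1 uM, 1 hr, room temperature. Product ADP detected as luciferase signal via ADP-Glo.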

[16] = molecular target: Dual specificity protein kinase CLK4 (Homo sapiens) (UniProt Q9HAZ1); experiment: qHTS Assay for Inhibitors of CDC-like Kinase 4 (ADP-FP Assay) (AID 1795); details: Transcreener ADP fluorescence polarization; series mostly up to 50 µM;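 also: recombinant human CLK4 phosphorylating RS repeat peptide at 1 µM ATP; % is scaled to controls: 0 for no effect and ±100 for the full control effect; nearly all actives have a fitted effect of over 60% in size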
Outline: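 Kinase activity was measured as ADP production using Transcreener orange tracer (4 nM) and ADP antibody (1 ug/mL) fluorescence polarization, with ADP calculated from a calibration curve. The 1 h reaction contained 6.25 nM Clk4, 1 uM ATP and 100 uM RS peptide at pH 7.5 with Mg2+.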

[17] = molecular target: Ubiquitin carboxyl-terminal hydrolase 1 (Homo sapiens) (UniProt O94782); experiment: Inhibitors of USP1/UAF1: Pilot qHTS (AID 504865); details: purified USP1/UAF1, Ub-rhodamine cleavage fluorescence; series mostly up to 54.9 µM;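 also: rhodamine fluorescence freed from ubiquitin-rhodamine substrate followed over time; top concentration of the series differs between compounds; % is scaled to controls: 0 for no effect and ±100 for the full control effect; nearly all actives have a fitted effect of over 35% in size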
Chain of Ubiquitin carboxyl-terminal hydrolase 1 (Homo sapiens) (O94782 whole entry, looked up): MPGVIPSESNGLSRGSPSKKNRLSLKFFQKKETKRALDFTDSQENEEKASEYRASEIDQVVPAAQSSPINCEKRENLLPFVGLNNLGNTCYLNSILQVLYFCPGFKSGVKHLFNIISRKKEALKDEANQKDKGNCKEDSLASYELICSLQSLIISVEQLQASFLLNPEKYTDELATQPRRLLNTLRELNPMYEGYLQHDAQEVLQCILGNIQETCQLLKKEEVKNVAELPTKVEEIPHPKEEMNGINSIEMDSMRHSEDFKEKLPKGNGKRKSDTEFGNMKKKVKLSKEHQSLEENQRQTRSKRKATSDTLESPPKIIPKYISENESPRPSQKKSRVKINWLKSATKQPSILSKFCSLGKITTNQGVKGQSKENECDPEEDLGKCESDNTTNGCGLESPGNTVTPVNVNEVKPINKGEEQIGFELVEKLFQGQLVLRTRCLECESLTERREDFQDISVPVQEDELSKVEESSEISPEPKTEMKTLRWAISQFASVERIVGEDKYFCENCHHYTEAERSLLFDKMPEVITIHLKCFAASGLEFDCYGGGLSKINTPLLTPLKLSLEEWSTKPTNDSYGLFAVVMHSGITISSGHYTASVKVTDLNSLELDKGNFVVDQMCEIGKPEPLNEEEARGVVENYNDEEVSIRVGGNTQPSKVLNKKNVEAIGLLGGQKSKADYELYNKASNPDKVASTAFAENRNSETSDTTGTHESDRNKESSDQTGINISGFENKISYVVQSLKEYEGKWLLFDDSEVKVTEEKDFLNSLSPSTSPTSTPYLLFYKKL
Outline: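 Deubiquitinase activity followed as kinetic rhodamine fluorescence release from 150 nM Ub-Rho. 1 nM USP1/UAF1 with compound, after 15 min room-temperature preincubation, in HEPES pH 7.8 buffer containing TCEP, EDTA, BSA and Tween-20.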

[18] = molecular target: 3',5'-cyclic-AMP phosphodiesterase 4B (Homo sapiens) (UniProt Q07343); experiment: qHTS Assay for Inhibitors of PDE-IV (AID 607; active = well fitted activation curve with a large enough effect in the main read-out, with a control signal flat, not every such curve was filed as active; also: % of control where 0% means no effect); details: HEK293 ACTOne CNG channel cells, membrane potential fluorescence; series mostly up to 22.9 µM
Chain of 3',5'-cyclic-AMP phosphodiesterase 4B (Homo sapiens) (Q07343 whole entry, looked up): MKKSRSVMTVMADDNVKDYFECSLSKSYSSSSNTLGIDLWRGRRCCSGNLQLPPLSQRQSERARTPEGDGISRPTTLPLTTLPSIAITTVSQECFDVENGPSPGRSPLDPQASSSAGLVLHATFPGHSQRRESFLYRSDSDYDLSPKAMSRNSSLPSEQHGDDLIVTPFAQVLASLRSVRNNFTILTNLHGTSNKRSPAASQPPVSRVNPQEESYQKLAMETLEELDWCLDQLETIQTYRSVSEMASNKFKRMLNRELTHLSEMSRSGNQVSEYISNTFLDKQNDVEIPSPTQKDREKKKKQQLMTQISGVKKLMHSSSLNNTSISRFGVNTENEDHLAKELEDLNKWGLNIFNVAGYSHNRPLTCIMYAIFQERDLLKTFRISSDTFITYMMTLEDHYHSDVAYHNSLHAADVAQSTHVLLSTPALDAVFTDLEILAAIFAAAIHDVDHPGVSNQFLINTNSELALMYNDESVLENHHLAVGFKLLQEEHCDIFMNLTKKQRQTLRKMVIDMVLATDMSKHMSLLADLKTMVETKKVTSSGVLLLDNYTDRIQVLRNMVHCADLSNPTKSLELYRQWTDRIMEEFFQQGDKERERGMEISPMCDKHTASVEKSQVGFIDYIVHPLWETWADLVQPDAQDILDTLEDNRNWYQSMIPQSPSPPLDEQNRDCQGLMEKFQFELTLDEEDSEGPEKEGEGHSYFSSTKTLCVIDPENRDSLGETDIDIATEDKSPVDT
Outline: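 Live HEK293 cells with a modified cyclic nucleotide-gated (CNG) channel report intracellular cAMP via membrane-potential dye fluorescence (ex 535/em 590 nm). Endogenous PDE-IV was targeted. Compounds were tested at up to 22.9 uM final; RO 20-1724 100 uM served as control.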

[19] = molecular target: Rap guanine nucleotide exchange factor 4 (Homo sapiens) (UniProt Q8WZA2); experiment: Confirmatory qHTS for agonist of cAMP-regulated guanine nucleotide exchange factor 4 (EPAC2) (AID 1645884); details: EPAC2 GEF activity, Rap1B-BODIPY-GDP fluorescence, percent relative to cAMP agonist control; series mostly up to 154 µM;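 also: nucleotide exchange releases bodipy-GDP from Rap1 and this lowers its fluorescence; % is scaled to controls: 0 for no effect and ±100 for the full control effect; nearly all actives have a fitted effect of over 65% in size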
[20] = measured here: cell count channel max response
[21] = measured here: lipid channel max response

O=c1c(-c2cc(F)cc(F)c2)nc2cnc(N3CCNCC3)nc2n1Cc1cccs1
active: activity change, negative = inhibition [2] 98% [activator] | Potency [10] 55.5 µM
-11.3%: max response [7, 20]
-33.5%: max response [7, 21]
inactive: Potency [1] > 11.4 µM | Potency [3] > 9.22 µM | Potency [4] > 46 µM | outcome [5] | Potency [6] | activity change, negative = inhibition [7] -29.8% | Potency [8] | outcome [9]

Cn1cc(-c2nc3cncnc3n(Cc3ccc(F)cc3)c2=O)c2ccccc21
15.3%: max response [7, 20]
20.1%: max response [7, 21]
inactive: Potency [1] > 11.4 µM | activity change, negative = inhibition [2] -19.3% | activity change, negative = inhibition [12] -18.4% | activity, negative = inhibition [13] -7.96% | Potency [3] > 9.22 µM | Potency [4] > 46 µM | outcome [5] | activity change, negative = inhibition [7] 6.13% | Potency [14] | Potency [15] | Potency [16] | Potency [17] | Potency [8]
active: Potency [11] 1.26 µM

COc1ncc2ncc(=O)n(C[C@H]3CCCO3)c2n1
inactive: Potency [1] > 11.4 µM | activity change, negative = inhibition [2] -16.2% | activity change, negative = inhibition [12] 4.03% | activity, negative = inhibition [13] -8.8% | Potency [3] > 9.22 µM | Potency [4] > 46 µM | outcome [5] | Potency [18] | activity change, negative = inhibition [7] 4.31% | Potency [14] | Potency [15] | Potency [16] | Potency [17] | Potency [8]
3.18%: max response [7, 20]
active: Potency [11] 15.8 µM
6.83%: max response [7, 21]

COc1ccc(C(=O)N2CCC3(CC2)CN(c2ccncc2)C3)cc1
-4.19%: max response [7, 21]
inactive: Potency [1] > 11.4 µM | activity change, negative = inhibition [12] -16% | activity, negative = inhibition [13] 5.81% | Potency [4] > 46 µM | Potency [18] | Potency [6] | activity change, negative = inhibition [7] -1.18% | Potency [8] | outcome [9] | outcome [19] | Potency [10]
-4.69%: max response [7, 20]

CCNc1ncc2nc(-c3ccc(F)cc3)c(=O)n(CCOC)c2n1
28.8%: max response [7, 21]
active: Potency [11] 2 µM
inactive: Potency [1] > 11.4 µM | activity change, negative = inhibition [2] -5.66% | activity change, negative = inhibition [12] -3.34% | activity, negative = inhibition [13] 10.5% | Potency [3] > 9.22 µM | Potency [4] > 46 µM | outcome [5] | Potency [18] | activity change, negative = inhibition [7] 6.73% | Potency [14] | Potency [15] | Potency [16] | Potency [17] | Potency [8]
22.2%: max response [7, 20]

COc1ccc(-n2c(=O)c(-c3cccs3)nc3cncnc32)cc1
active: Potency [11] 10 µM
inactive: Potency [1] > 11.4 µM | activity change, negative = inhibition [2] -19.3% | activity change, negative = inhibition [12] 0.0711% | activity, negative = inhibition [13] -0.243% | Potency [3] > 9.22 µM | Potency [4] > 46 µM | outcome [5] | activity change, negative = inhibition [7] -10.8% | Potency [14] | Potency [15] | Potency [16] | Potency [17] | Potency [8]
28.9%: max response [7, 20]
11.5%: max response [7, 21]
